Compounds with a hit are over-represented: about 8.7% of the library has one in this group of screens.
12-LOX inh: ALOX12 (human) lipoxygenase inhibition. purified 12hLO, xylenol orange hydroperoxide absorbance. Potency, µM (doses to about 108 µM), for inactives: at the highest dose activity change, negative = inhibition, hits mostly inhibitors. 580,000 tested, 1.1% active. AID 1671190; further: on the % scale 0 is the no-effect control and ±100 the full control effect
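Hydroperoxide product was detected by ferrous iron/xylenol orange as the 573 to 405 nm absorbance ratio. Arachidonic acid at 40 uM (final) was turned over for 30 min at room temperature by 150 nM human 12hLO, pH 7.0 Hepes buffer, after 15 min compound preincubation.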
HP1b chromo inh: inhibitors of HP1-beta chromodomain binding to methylated histone tails; 390,000 tested, 0.56% active; AlphaScreen HP1-beta / biotin-H3K9me3 peptide binding; Potency, µM (titrated, usually from 114 µM), for inactives: top-dose activity change, negative = inhibition, actives largely listed as inhibitors; further: nearly all actives have a fitted effect of over 70% in size
Target sequence (P83916 whole entry, looked up): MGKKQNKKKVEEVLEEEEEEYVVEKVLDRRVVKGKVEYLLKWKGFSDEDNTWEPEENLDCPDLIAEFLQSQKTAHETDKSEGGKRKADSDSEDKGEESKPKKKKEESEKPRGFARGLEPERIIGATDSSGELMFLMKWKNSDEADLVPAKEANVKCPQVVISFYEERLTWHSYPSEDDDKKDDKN
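AlphaScreen: HP1-beta (50 nM) preformed 30 min with biotin-H3(1-18)K9me3 peptide (50 nM) in PBS pH 7.4, 0.01% Tween-20. Compound added for 30 min at RT, then streptavidin donor/nickel chelate acceptor beads (10 ug/mL) for 30 min.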
G9a inh: blocks human histone lysine methyltransferase G9a. Q96KQ7. G9a H3K9 monomethylation, AlphaScreen, 2 h. Potency, µM (titrated, usually from 102 µM), inactives show top-dose activity, negative = inhibition, actives largely listed as inhibitors. 350,000 tested, 8.8% active. AID 504332; further: on the % scale 0 is the no-effect control and ±100 the full control effect; nearly all actives have a fitted effect of over 75% in size
Target sequence (Q96KQ7 913-1193 limits assumed): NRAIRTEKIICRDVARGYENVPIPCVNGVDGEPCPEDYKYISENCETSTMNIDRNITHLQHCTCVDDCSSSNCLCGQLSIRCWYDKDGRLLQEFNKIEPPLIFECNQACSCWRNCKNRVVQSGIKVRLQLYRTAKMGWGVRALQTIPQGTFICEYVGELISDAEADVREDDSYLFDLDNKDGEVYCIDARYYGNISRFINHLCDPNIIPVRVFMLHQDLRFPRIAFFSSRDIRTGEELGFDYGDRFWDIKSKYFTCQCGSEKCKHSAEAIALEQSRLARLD
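Readings reflect AlphaScreen signal from monomethyl-H3K9 antibody detection. HMT at 20 nM; substrate b-H3K9 500 nM; cofactor SAM 20 uM; 2 h RT reaction; compounds tested as titrations in qHTS with 15 min preincubation.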
Sfp PPTase inh: blocks B. subtilis Sfp PPTase activity | Q9F4F7 | Biochemical Sfp PPTase activity, qHTS | Potency, µM, for the others: largest response in the series, negative = inhibition, most hits filed as inhibitors | 310,000 tested, 3.5% active;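 further: the enzyme is Sfp with the accession as filed and its product quenches rhodamine fluorescence; 0% = enzyme reaction without inhibitor and -100% = no enzyme wells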
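With Hepes-Na pH 7.6 buffer containing 10 mM MgCl2, Sfp (15 nM) modified BHQ-2-YbbR (12.5 uM) using rhodamine-CoA (5 uM). Two reads 30 minutes apart at 525/598 nm yielded each well's rate.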
BAZ2B inh: BAZ2B (human) inhibition. Q9UIF8. AlphaScreen BAZ2B-H3K14Ac peptide displacement. Potency, µM (titrated, usually from 114 µM), inactives show at the top dose activity change, negative = inhibition, actives largely listed as inhibitors. 360,000 tested, 4.4% active. AID 504333; further: on the % scale 0 is the no-effect control and ±100 the full control effect; nearly all actives have a fitted effect of over 60% in size
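AlphaScreen luminescence quantifies BAZ2B engagement of H3K14Ac peptide; the protein and biotinylated peptide are both at 50 nM final, buffer PBS pH 7.4 with 0.01% Tween-20, all steps at room temperature.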
JMJD2A Tudor inh: blocks the human JMJD2A Tudor domain; O75164; AlphaScreen JMJD2A-Tudor / H3K4me3 peptide binding; Potency, µM (series often up to 114 µM), inactives show top-dose activity change, negative = inhibition, hits mostly inhibitors; 390,000 tested, 4.4% active; further: on the % scale 0 is the no-effect control and ±100 the full control effect; nearly all actives have a fitted effect of over 50% in size
Numbers without * were called inactive; ? = inconclusive; . = not tested or not shown; [ ] = remark or other dose. The call rests on the fitted dose curve; in most records, active means well fitted curve in the direction sought with a large enough effect; inconclusive means small, poorly fitted or top-dose-only effect, or another doubt; inactive means no such curve, though single readings can be large; an effect the other way counts as inactive or inconclusive. Potency means the concentration at half of the fitted maximal effect.

SMILES	12-LOX inh	HP1b chromo inh	G9a inh	Sfp PPTase inh	BAZ2B inh	JMJD2A Tudor inh
CC(=O)Nc1ccc(SCC(=O)NNC(=O)CN(C)S(=O)(=O)c2ccc(C)cc2)cc1	9.1%	94.4%	44.7µM*	.	-0.3%	-4.1%
CC(=C/c1ccco1)/C=N/NC(=O)c1ccncc1	147.9%	21.3%	7.5%[59 µM]	-7.4%	-22.6%	-12.1%
COC(=O)c1ccc(CNC(=O)CSc2nc3ccccc3[nH]2)cc1	-9.7%	19.7%	39.8µM*	18.5%	-2.1%	2.5%
Cc1nn2c(SCC(=O)NCc3ccccc3Cl)nc3ccccc3c2nc1=O	4.4%	.	.	.	.	.
COc1ccc2c(=O)c(-c3cnn(-c4ccccc4)c3)c(C(F)(F)F)oc2c1	2.0%	.	.	.	.	.
COc1ccc(C(=O)/C=C2\C(=O)Nc3ccc(Br)cc32)cc1	?	-11.6%	.	.	.	?
COc1ccc(C(=O)N2CCN(C(=O)C3CCCCC3)C[C@@H]2C(=O)N[C@H]2CCCNC2=O)cc1	5.8%	.	.	.	.	.
COc1cc(CNC2CCCC2)cc(Cl)c1OCc1ccc(F)cc1	13.5%	22.6%	-33.9%[59 µM]	-26.1%	0.6%	-10.8%
COc1cc(SC)ccc1C(=O)Nc1ccc2c(c1)OCCO2	1.6%	3.4%	50.1µM*	-7.6%	-22.4%	-14.5%
CSc1ccc(CCNC(=O)Cn2c(=O)c(=O)n(C)c3ccccc32)cc1	-3.2%	.	.	.	.	.
O=C(C1CCCN(Cc2ccccc2F)C1)N1CCCC1 (stereo unspecified)	?	?	39.8µM*	-20.0%	56.2µM*	28.2µM*
C=CCn1c(SCc2ccc(C#N)cc2)nnc1-c1ccccc1	18.4%	39.3%	1.41µM*	-2.0%	-1.4%	-7.2%
COc1ccc(-c2cn(/N=C/c3ccc(Cl)cc3Cl)c(N)n2)cc1	-22.0%	3.0%	35.5µM*	2.1%	-12.1%	-19.3%
CCCCn1c(/N=C/c2c[nH]c3ccccc23)nc2ccccc21	-26.0%	-14.6%	4.0%	16.7%	?	?
COc1ccc(N2CCN(C(=O)C3CCCN(c4ncnc5c4nc4n5CCCCC4)C3)CC2)cc1 (stereo unspecified)	3.0%	-1.9%	.	1.6%	28.2µM*	?
O=C(O)c1cc([N+](=O)[O-])ccc1Nc1ccccc1	-3.4%	-11.2%	21.8%[59 µM]	-5.0%	-16.8%	-17.0%
C=CCSc1nnc(NC(=O)CSc2nc3ccccc3[nH]2)s1	-5.1%	26.8%	1.78µM*	17.4%	-7.7%	0.6%
COc1ccc(Cl)cc1-c1n[nH]c(=S)o1	?	28.9%	?	-0.9%	-5.4%	-28.8%
Cc1ccccc1-c1cc2nc(-c3ccc([N+](=O)[O-])cc3)cc(=O)n2[nH]1	?	0.0%	-40.5%	-13.8%	0.5%	-23.8%
COc1cccc(C(=O)NCCS(=O)(=O)NCc2ccc3c(c2)OCO3)c1	9.5%	-5.0%	39.8µM*	.	0.3%	-23.3%
CCc1cc(-c2n[nH]c(=S)n2-c2ccccc2C)cs1	.	1.1%	1.78µM*	14.8%	-7.3%	35.5µM*
O=C(CSc1nnc(C2CC2)n1-c1ccccc1)Nc1ccc(N2CCOCC2)cc1	0.0%	26.3%	56.2µM*	-6.5%	-29.8%	-12.0%
CCN1CCN(c2ccc(S(=O)(=O)N3CCOCC3)cc2NC(=O)/C=C/c2cccc(OC)c2OC)CC1	?	9.2%	28.2µM*	.	-12.1%	-11.7%
CCc1ccc(OCC(=O)Nc2onc3c2CC(C)CC3)cc1 (stereo unspecified)	-14.4%	.	.	.	.	.
NS(=O)(=O)c1ccc(N=C2C(=O)Nc3ccccc32)cc1	12.1%[57.4 µM]	70.3%	.	7.3%	-10.5%	-12.4%
SMILES	12-LOX inh	HP1b chromo inh	G9a inh	Sfp PPTase inh	BAZ2B inh	JMJD2A Tudor inh
O=C(NCC1CCCN(C(=O)c2cn[nH]c2-n2cnnn2)C1)c1cccs1 (stereo unspecified)	44.5%	.	.	.	.	.
CCOc1ccccc1CN1C(=O)C2(CCOCC2)CC1c1nnnn1C(C)(C)C (stereo unspecified)	33.4%	.	.	.	.	.
CCc1nncn1C1CCN(C(=O)c2cc(F)ccc2F)CC1	17.1%	.	.	.	.	.
Cc1cc(NC(=O)Cn2ccn3nc(-c4ccccc4)c(CO)c3c2=O)no1	79.7%	.	.	.	.	.
O=C(/C=C/c1ccc(Br)cc1)NC(=O)c1ccccc1O	10.3%	-8.0%	?	0.2%	?	-11.5%[57.1 µM]
COc1ccc(-c2cn3c(n2)sc2cc(C(=O)NCc4ccccc4)ccc23)cc1	-17.4%	27.3%	-32.5%[59 µM]	.	-19.8%	-14.5%
O=C(NCc1ccc2c(c1)OCO2)c1csc(N2CCN(c3ccc(F)cc3)CC2)n1	11.6%	.	.	.	.	.
COc1ccc(S(=O)(=O)N2CC(c3noc(-c4cccnc4)n3)C2)cc1Cl	2.4%	.	.	.	.	.
C/C(=N\NC(=O)c1nnn(-c2nonc2N)c1CN(C)c1ccccc1)c1ccccn1	.	35.1%	49.2%[59 µM]	10.5%	8.91µM*	22.4µM*
CC(C)CCNC(=S)NCc1ccco1	31.6µM*	.	.	.	.	.
N#Cc1cccc(-c2cn3c(n2)N(C(=O)c2cccc(F)c2)CCC3)c1	49.0%	.	.	.	.	.
CCN1CCN(CCC(=O)Nc2ccc(Br)cc2)CC1	-25.7%	33.2%	-30.3%	?	2.8%	-6.4%
O=C1NCCCC1C(=O)N/N=C/c1cc([N+](=O)[O-])ccc1O (stereo unspecified)	-0.2%	15.5%[57 µM]	47.4%[12.7 µM]	15.7%	50.1µM*	39.8µM*
CN(C)c1ccc(NC(=O)Cn2cc(S(=O)(=O)Cc3ccccc3Cl)c3ccccc32)cc1	-25.9%	-17.8%	5.01µM*	.	25.1µM*	?
Cc1ccc(S(=O)(=O)/N=C(\N)Nc2nc(C)c3ccccc3n2)cc1	-0.4%	13.7%	12.4%	89.1µM*	-7.3%	-24.8%
CCN(CC)c1ccc(NC2=C(Cl)C(=O)c3ccccc3C2=O)cc1	.	3.98µM*	1.78µM*	?	2.24µM*	2.51µM*
CCOc1ccccc1OCCOCCOc1ccccc1[N+](=O)[O-]	-14.4%	58.8%	3.7%[59 µM]	-5.9%	-1.2%	8.5%[57.1 µM]
N#CC1=C(N)C2=C(N3CCCCC3)CCCC2C1(C#N)C#N (stereo unspecified)	.	12.2%	?	?	50.1µM*	-29.8%
COCCCNc1oc(-c2ccc(S(=O)(=O)N3CCCCCC3)cc2)nc1C#N	-2.8%	.	.	.	.	.
Cc1ccc(NC2Nc3cc(C)nn3S2)c(C)c1 (stereo unspecified)	39.8µM*	11.8%	1.12µM*	11.0%	-25.3%	?

Bioassay records as filed in PubChem BioAssay.
